Measurements taken from PubChem BioAssay (NCI).
The panel holds about 79,000 compounds, 15% with a hit somewhere; the sample as a whole holds those more often. Cut-off read from the data, not from the text of the source: active = growth inhibition above about 70%; inactive = the rest.

Key:
[1] = NCI Yeast Anticancer Drug Screen. Data for the rad50 strain (AID 155);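 note: 0% = growth of vehicle-only cultures of the same strain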; settings: S. cerevisiae rad50 strain growth inhibition; at 50.0 µM; active compounds read high
Procedure, shortened: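 Genetically altered yeast (DNA repair pathway); compound treatment; growth inhibition vs vehicle ctrl.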

[2] = NCI Yeast Anticancer Drug Screen. Data for the mec2-1 strain (AID 157); settings: S. cerevisiae mec2-1 strain, at 50.0 µM, active compounds read high
Procedure, shortened: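 Using mec2-1 yeast: add compound, measure growth, express inhibition versus vehicle-treated cultures.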

[3] = NCI Yeast Anticancer Drug Screen. Data for the sgs1 mgt1 strain (AID 161);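 note: 0% = growth of cultures given vehicle only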; settings: S. cerevisiae sgs1 mgt1 strain, at 50.0 µM, active compounds read high
Procedure, shortened: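 Compounds are added to genetically altered yeast, and growth is compared with cultures given vehicle alone to give percent inhibition.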

[4] = NCI Yeast Anticancer Drug Screen. Data for the cln2 rad14 strain (AID 165);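 note: 0% = growth equal to vehicle treated cultures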; settings: S. cerevisiae cln2 rad14 strain, at 50.0 µM, active compounds read high
Procedure, shortened: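 Yeast strain cln2 rad14, bearing defects in cell cycle control and DNA repair, serves as the test system; values reflect growth inhibition compared with vehicle.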

[5] = NCI Yeast Anticancer Drug Screen. Data for the bub3 strain (AID 167); settings: S. cerevisiae bub3 mutant strain, at 50.0 µM, active compounds read high
Procedure, shortened: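 Yeast carrying a defined mutation is treated with each compound, and growth is compared with that of vehicle-exposed cells to give inhibition.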

[6] = NCI Yeast Anticancer Drug Screen. Data for the mlh1 rad18 strain (AID 175); settings: S. cerevisiae mlh1 rad18 strain growth inhibition; at 50.0 µM; active compounds read high
Procedure, shortened: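 Steps: expose repair-defective yeast to compound; measure growth; express inhibition against vehicle-treated controls.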

Measured: growth inhibition

CCOC(=C[P+](c1ccccc1)(c1ccccc1)c1ccccc1)OCC
inactive: [1] -6.5% | [2] 20.8% | [3] 2.35% | [4] -9.5% | [5] -3.6% | [6] -36%

CCNC(=O)NCc1cc(C)ccc1C
inactive: [1] 7.85% | [2] -12.2% | [3] -11.4% | [4] 19.2% | [5] 6.45% | [6] 12.1%

C/C1=C/C2=CC(C)C[C@@H]2C(=O)[C@]2(C)C(=O)CC(C)(C)[C@H]2CC1=O (stereo not given in full)
inactive: [1] 5.5% | [2] -8.6% | [3] 22.4% | [4] 5% | [5] -13.6% | [6] -87.3%

[N-]=[N+]=NC1CC(n2ccc(N)nc2=O)OC1CO (stereo not given)
inactive: [1] -3.9% | [2] 13.6% | [3] 0.8% | [4] -6.65% | [5] -8.95% | [6] 8.8%

CC(=O)Oc1c2oc3cc(O)c(O)cc3c2c(OC(C)=O)c2oc3cc(O)c(O)cc3c12
inactive: [1] -0.4% | [2] 0.05% | [3] -1.15% | [4] -5.45% | [5] -0.8% | [6] -29.1%

COc1cc(NC(C)CCCN)c2nccc(C)c2c1 (stereo not given)
inactive: [1] 16.2% | [2] 12.2% | [3] -27.1% | [4] -8.15% | [5] -62.5% | [6] -36.9%

CC1CNC(=S)N(c2cccc3ccccc23)C1=O (stereo not given)
inactive: [1] -4.8% | [2] -1% | [3] -3.7% | [4] -5% | [5] -9.35% | [6] 4.2%

Cc1cc(C)c(OCC(O)CO)c(C)c1 (stereo not given)
inactive: [1] 2.45% | [2] -26.1% | [3] 14.7% | [4] -10.1% | [5] 5.9% | [6] -8.8%

Cc1c(C)c(C)c2cc3c(C)c(C)c(C)c(C)c3cc2c1C
inactive: [1] -4.55% | [2] -1.9% | [3] -8.5% | [4] -2.35% | [5] 6.45% | [6] -11.6%

Cc1cc(N=Nc2ccc(C(=O)Nc3ccc4cc(S(=O)(=O)O)ccc4c3)cc2)c(N)c(N=Nc2ccc(N=Nc3ccc(O)c(C(=O)O)c3)cc2)c1N
inactive: [1] 8.2% | [2] 29.6% | [3] 53.8% | [4] -21.9% | [5] -11.3% | [6] 44.6%

Oc1ccc2ccccc2c1C(c1ccccc1)N1CCOCC1 (stereo not given)
inactive: [1] -2.5% | [2] -11% | [3] -5.9% | [4] -24.7% | [5] -12.4% | [6] -15.2%

CCC(c1ccc(OCc2ccccc2)cc1)c1cc2c(cc1OCCO)OCO2 (stereo not given)
inactive: [1] 23.7% | [2] 57% | [3] -3% | [4] 0.9% | [5] 39.7% | [6] 57%

Nc1ncc2c(ncn2CC(O)CO)n1 (stereo not given)
inactive: [1] -24.6% | [2] -2.5% | [3] -1.55% | [4] 4.65% | [5] -3% | [6] -3.25%

COC(=O)C(/C(=N\NC(N)=S)C(=O)Nc1ccccc1[N+](=O)[O-])c1cnc2ccccc2n1 (stereo not given)
inactive: [1] 5% | [2] -14.7% | [3] -8.55% | [4] 2.1% | [5] -19.1% | [6] -18.7%

COC(=O)/C(=N\NC(=S)NN)C(C(=O)C(=O)Nc1ccccc1C(N)=O)c1nc2ccccc2[nH]c1=O (stereo not given)
inactive: [1] 24.9% | [2] 6.9% | [3] 14.9% | [4] -42.5% | [5] -4.5% | [6] 23.1%

Cc1ccc(NCC(O)CN2CCCC2)cc1 (stereo not given)
inactive: [1] 12.3% | [2] 5.35% | [3] 12.5% | [4] -26.4% | [5] -14.9% | [6] 12.1%

CN(C)/C=N/NC(=O)c1ccccc1N
inactive: [1] -15% | [2] -15.7% | [3] -6.75% | [4] -11.6% | [5] 2.15% | [6] 0.55%

C#CCOCn1cc(C)c(=O)[nH]c1=O
inactive: [1] 0.4% | [2] -0.1% | [3] 16.5% | [4] 10.4% | [5] 0.05% | [6] 12.4%

CC[P+](C)(C)c1ccccc1
inactive: [1] 30.9% | [2] -0.8% | [3] 2.1% | [4] 7.55% | [5] 11.7% | [6] 2.75%

CC1(O)CC2C(CC1SC1CC3C(CC1(C)O)C3(C)C)C2(C)C (stereo not given)
inactive: [1] -48.3% | [2] -33.5% | [3] -45.8% | [4] -26.4% | [5] -51.7% | [6] -33%

CCCC(=O)Nc1cccc(Cl)c1
inactive: [1] 16.2% | [2] 9.05% | [3] 8.85% | [4] 7.65% | [5] -0.75% | [6] 2.35%

COc1cc(NCCCCCCCNC(C)C)c2nccc(C)c2c1
inactive: [1] 26.7% | [2] 13.7% | [3] -6.25% | [4] 7.35% | [5] -2.7% | [6] -33.1%

O=C(N=C1C(=O)C2(CCCCC2)C2(N=C(c3ccccc3)OC2=O)C12CCCCC2)c1ccccc1 (stereo not given)
inactive: [1] 11.8% | [2] 8.75% | [3] 9.35% | [4] -5.05% | [5] -2.35% | [6] 14.5%

CC1CCCC2(C)CCC(=O)C=C12 (stereo not given)
inactive: [1] -2% | [2] 6.75% | [3] -12.5% | [4] -13.8% | [5] -1.95% | [6] -20.5%

O=C(O)c1cc(C2CCCC2)nc2ccccc12
inactive: [1] 4.6% | [2] 17% | [3] -5.25% | [4] -6% | [5] -13.2% | [6] 6.85%

O=[N+]([O-])c1ccc(OCC#CCOc2ccc([N+](=O)[O-])c(C(F)(F)F)c2)cc1C(F)(F)F
inactive: [1] 31.4% | [2] -13.6% | [3] -0.2% | [4] 4.65% | [5] -2.3% | [6] -3.75%

CCC(C(=O)O)c1ccc(OCc2ccccc2)cc1 (stereo not given)
inactive: [1] 15.7% | [2] 2% | [3] -10.2% | [4] 18.7% | [5] 8.05% | [6] -2.95%

CCCC(C)C(=O)OC1CCCCC1 (stereo not given)
inactive: [1] 9.35% | [2] 1.3% | [3] -0.85% | [4] -21.4% | [5] 7.6% | [6] 3%

CC(=O)Oc1c(Cl)c(Cl)c(C#N)c(Cl)c1C#N
inactive: [1] 30.4% | [2] 1.7% | [3] 26.2% | [4] 10.8% | [5] 8.8% | [6] 26.1%

O=C(NC1CCCN1C(=O)/C=C\c1ccccc1)OCc1ccccc1 (stereo not given)
inactive: [1] -8.95% | [2] -4.95% | [3] -13.7% | [4] -62.5% | [5] 0.6% | [6] -12.3%

Cc1cc(OC(=O)Nc2cccc(Cl)c2C)ccc1[N+](=O)[O-]
inactive: [1] 1.35% | [2] 53.4% | [3] 25.6% | [4] 3.95% | [5] 48.9% | [6] 1.7%

COC(=O)NN/C=C(\C=Nc1ccccc1)[N+](=O)[O-]
inactive: [1] -0.25% | [2] 11.1% | [3] 17.4% | [4] 18.4% | [5] 12.9% | [6] 5.4%

COC(=O)c1c2c(cc3c1CC1(Cc4cc5c(c(C=O)c4C1)CCC5)C3)CCC2 (stereo not given)
inactive: [1] -50.6% | [2] -23.4% | [3] 8.25% | [4] 1.55% | [5] 14.4% | [6] 4.8%

C/C(CC(C)C)=N/NC(N)=S
inactive: [1] 14.9% | [2] 0.7% | [3] 1.35% | [4] -23.1% | [5] 32.6% | [6] 30.4%

COc1cc(C)n2nnnc2n1
inactive: [1] 9.5% | [2] -6.2% | [3] 0.2% | [4] -15.8% | [5] 1.3% | [6] -9.4%
